Inconclusive results are not listed. Some structures have more than one record in an assay (separate samples or runs), and their calls can disagree. Activity calls are given as the source filed them. How the source made its calls: active means hit-call score of the fitted dose curve at least 0.9, where 1 is the maximum; inconclusive means response in the unintended direction; inactive means score below 0.9.

Sequence of human Retinoic Acid Receptor gamma (RARg), RARG (gene 5916) (P13631 whole entry, looked up): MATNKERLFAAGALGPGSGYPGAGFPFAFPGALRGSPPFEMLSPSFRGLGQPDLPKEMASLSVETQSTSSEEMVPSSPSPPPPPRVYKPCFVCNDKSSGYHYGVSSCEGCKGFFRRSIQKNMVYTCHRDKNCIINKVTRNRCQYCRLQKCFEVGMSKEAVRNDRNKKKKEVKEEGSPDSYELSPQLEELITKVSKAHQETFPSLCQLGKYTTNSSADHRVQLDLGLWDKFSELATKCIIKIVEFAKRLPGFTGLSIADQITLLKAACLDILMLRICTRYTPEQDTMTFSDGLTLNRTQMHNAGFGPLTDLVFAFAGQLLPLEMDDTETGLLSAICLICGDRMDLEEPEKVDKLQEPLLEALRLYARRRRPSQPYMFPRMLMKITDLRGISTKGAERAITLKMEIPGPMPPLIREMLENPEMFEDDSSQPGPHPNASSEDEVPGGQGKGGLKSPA

This assay concerns the target human Retinoic Acid Receptor gamma (RARg), RARG (gene 5916) (UniProt P13631). The experiment in a line: ATG_RARg_TRANS: Attagene TRANS-FACTORIAL HepG2 Assay for human Retinoic Acid Receptor gamma (RARg) (AID 2283009).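 On AC50: AC50 is for reporter induction above DMSO meaning RARg activation.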 The protocol:
ATG_TRANS is a cell-based, multiplexed-readout assay that uses HepG2, a human liver cell line, with measurements taken at 24 hours after chemical dosing in a 24-well plate.ATG_RARg_TRANS is one of 30 assay component(s) measured or calculated from the ATG_TRANS assay. It is designed to make measurements of mRNA induction, a form of inducible reporter, as detected with fluorescence intensity signals by Reverse transcription polymerase chain reaction (RT-PCR) and Capillary electrophoresis technology.Data from the assay component ATG_RARg_TRANS was analyzed into 1 assay endpoint. This assay endpoint, ATG_RARg_TRANS, was analyzed in the positive analysis fitting direction relative to DMSO as the negative control and baseline of activity. Using a type of inducible reporter, measures of mRNA for gain-of-signal activity can be used to understand the reporter gene at the transcription factor-level as they relate to the gene RARG. Furthermore, this assay endpoint can be referred to as a primary readout, because this assay has produced multiple assay endpoints where this one serves a reporter gene function. To generalize the intended target to other relatable targets, this assay endpoint is annotated to the nuclear receptor intended target family, where the subfamily is non-steroidal.
Human liver HepG2 cells are transiently transfected with multiple reporter transcription units (MRTUs) in 6-well plates using FuGene 6 reagent (Roche; 3 ml FuGene/1 mg DNA). The MRTU constructs are regulated by a cis-regulating element (promoter). […] A major difference between the CIS and TRANS system is that in CIS activities of endogenous TFs are measured, whereas the TRANS assay evaluates changes in activities of exogenous, chimeric NR-Gal4 proteins. […] At the end of 24 hour incubation, total RNA was isolated using TriZol reagent (Invitrogen). The isolated RNA is then reverse-transcribed using oligo(dT) primer and Mo-MLV reverse transcriptase (Invitrogen) with DNAse I (Ambion) treatment for 30 min. The one-tenth of the produced cDNA was amplified by PCR using Taq DNA polymerase (Invitrogen) and two reporter sequence-specific primers. The PCR products were fluorescently labeled by primer extension with 6-arboxyfluorescein (6-FAM) 5'-labeled reporter sequence-specific primer (2 min at 95 C, 20 s at 68 C and 10 min at 72 C) and these products were digested with 5U of HpaI (New England Biolabs) for 2h at 37 C. […] The raw capillary electrophoresis data was processed using Attagraph software (Attagene).
For the molecule `CCCCCCCCCC[N+](C)(C)CCCCCCCCCC`, the molecule was called inactive.

As for `O=S(=O)(O)C(F)(F)C(F)(F)C(F)(F)C(F)(F)F`, the call was inactive.

Consider `Cc1cc(-c2ccc(N)c(C)c2)ccc1N`, for which the call was inactive.

Turning to `CCOC(=O)C(O)(c1ccc(Cl)cc1)c1ccc(Cl)cc1`, the molecule was classed as inactive.

As usually defined, the AC50 is the midpoint of the concentration-response curve, whichever way the signal moves. For the molecule `O=C(O)C(F)(F)C(F)(F)C(F)(F)C(F)(F)C(F)(F)C(F)(F)C(F)(F)C(F)(F)C(F)(F)F`, the AC50 is 33.4 µM (active) and the outcome was inactive.

Turning to `O=C(NC(=O)c1c(F)cccc1F)Nc1cc(Cl)c(OC(F)(F)C(F)F)c(Cl)c1`, the result was inactive.

In the case of `N#Cc1ccc(N(CC(N)=O)CC(F)(F)F)cc1C(F)(F)F`, the molecule was called inactive.

With `CC1=C2C[C@H]3[C@@H](CC=C4C[C@@H](O)CC[C@@]43C)[C@@H]2CC[C@]12O[C@@H]1C[C@H](C)CN[C@H]1[C@H]2C`, the molecule was classed as inactive.

Consider `ClC1=C(Cl)[C@]2(Cl)[C@@H]3[C@H]4C[C@H]([C@@H]5O[C@H]45)[C@@H]3[C@@]1(Cl)C2(Cl)Cl`, for which the AC50 is 0.937 µM (active).

As to `C[C@]12CCC(=O)C=C1CC[C@@H]1[C@@H]2CC[C@@]2(C)[C@H]1CC[C@]2(C)O`, the result was inactive.

With `C[C@]12CCC(=O)C=C1CC[C@@H]1[C@@H]2CC[C@]2(C)C(=O)CC[C@@H]12`, the molecule was called inactive.

`NS(=O)(=O)C(F)(F)C(F)(F)C(F)(F)C(F)(F)C(F)(F)C(F)(F)C(F)(F)C(F)(F)F`: the outcome was inactive.

For the molecule `Cc1cc(O)ccc1Cl`, the outcome was inactive.

As to `CN(C)CCO`, the molecule was called inactive.

Take `CC(C)(O)C(=O)Nc1ccc([N+](=O)[O-])c(C(F)(F)F)c1`: the result was inactive.

On to `OCC(O)CO`, for which the result was inactive.

On to `O=C(O)C(F)(F)C(F)(F)C(F)(F)C(F)(F)C(F)(F)C(F)(F)C(F)(F)C(F)(F)F`, for which the result was inactive.

With `Nc1ccc(-c2ccc(N)cc2)cc1`, the outcome was inactive.

For `Clc1ccc(Cl)cc1`, the molecule was classed as inactive.

For `CCCCCCCCCc1ccc(O)cc1`, the outcome was inactive.

`Cc1ccccc1O`: the molecule was called inactive.

As for `CCC(C)c1cc([N+](=O)[O-])cc([N+](=O)[O-])c1O` (configuration not stated), the molecule was called inactive.

On to `CCC(=O)O[C@H]1CC[C@H]2[C@@H]3CCC4=CC(=O)CC[C@]4(C)[C@H]3CC[C@]12C`, for which the molecule was classed as inactive.

`Cc1cc2c3c(c1)C(c1ccccc1)=N[C@@H](NC(=O)c1ccncc1)C(=O)N3CC2`: the molecule was called inactive.

Consider `ClC1=C(Cl)[C@]2(Cl)[C@@H]3[C@@H](Cl)[C@H]4O[C@H]4[C@@H]3C1(Cl)C2(Cl)Cl`, for which the molecule was called inactive.

Consider `CC(C)(c1ccccc1)c1ccc(O)cc1`, for which the result was inactive.

Turning to `Clc1ccc(C(c2ccccc2Cl)C(Cl)(Cl)Cl)cc1` (configuration not stated), the call was inactive.

Turning to `c1cc2ccc3cccc4ccc(c1)c2c34`, the outcome was inactive.

For the molecule `CCCN(CCC)N=O`, the call was inactive.

For the molecule `C=CC(N)=O`, the outcome was inactive.

On to `Cc1ccccc1CO[C@@H]1C[C@@]2(C(C)C)CC[C@]1(C)O2`, for which the molecule was classed as inactive.

With `ClC1=C(Cl)[C@]2(Cl)[C@@H]3[C@@H]4C[C@@H]([C@H]5O[C@@H]45)[C@@H]3[C@@]1(Cl)C2(Cl)Cl`, the AC50 is 2.12 µM (active).

For the molecule `CO/C=C(/C(=O)OC)c1ccccc1COc1cccc(C(F)(F)F)n1`, the result was inactive.

On to `Cc1cccc([N+](=O)[O-])c1`, for which the outcome was inactive.

For `Oc1c(Cl)c(Cl)c(Cl)c(Cl)c1Cl`, the call was inactive.

As for `COc1ccc(O)c(C(C)(C)C)c1`, the call was inactive.

The record behind these values is PubChem BioAssay (EPA / NIEHS).
